Screens (PubChem BioAssay)
An excerpt weighted towards active compounds, which were near 2.5% of everything screened.
OvCa metastasis – ovarian cancer metastasis inhibition, 3D TME model | SKOV3ip1-GFP adhesion/invasion on 3D omental model, fluorescence | Potency, µM (top dose mostly 45.8 µM), for the others: at the top dose activity change, negative = inhibition, actives largely listed as inhibitors | hit rate 0.1% among 46,000 | AID 1963576;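 note: potency is the fitted concentration of half-maximal effect; plate controls were DMSO wells for no effect and tomatine positive control wells for full effect; nearly all actives have a fitted effect of over 65% in size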
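qHTS, 4-pt dose (0.36-46 umol/L); SKOV3ip1-GFP, 1,200 cells/well, no FBS; primary omental fibroblast/mesothelial co-culture 48 h pre-grown; 2 h RT + 16 h 37 C; PBS wash, 4% PFA; GFP count 488/509 nm.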
NTMT1 inh – NTMT1 methyltransferase inhibition. Q9BV86. NTMT1 MTase-Glo SAH luminescence, purified enzyme. Potency, µM (doses to about 114 µM), for inactives: top-dose activity change, negative = inhibition, most hits filed as inhibitors. hit rate 2.5% among 59,000. AID 1645870;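 note: potency is the fitted concentration of half-maximal effect; plate controls were DMSO vehicle for no effect and no enzyme for full effect; nearly all actives have a fitted effect of over 65% in size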
Target sequence (Q9BV86 whole entry, looked up): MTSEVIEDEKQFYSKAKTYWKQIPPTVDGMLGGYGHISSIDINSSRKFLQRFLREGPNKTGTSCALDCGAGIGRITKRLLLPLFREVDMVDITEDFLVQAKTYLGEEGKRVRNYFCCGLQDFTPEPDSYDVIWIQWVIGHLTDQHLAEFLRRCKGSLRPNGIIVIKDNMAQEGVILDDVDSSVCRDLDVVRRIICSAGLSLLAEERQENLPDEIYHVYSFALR
PTAP-TSG101 blk – TSG101-PTAP interaction inhibition, HIV-1 budding | Fluorescence polarization, FITC-PTAP peptide/Tsg101, 20 min | 44,000 tested, under 10 active | Potency, µM (titrated, usually from 115 µM), actives largely listed as inhibitors; note: potency is the fitted concentration of half-maximal effect; 0% is about no effect
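qHTS FP binding, 20 min r.t.: 10 uM Tsg101 domain + 50 nM FITC-PTAP peptide, pH 7.5 HEPES buffer with TCEP and EDTA.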
HTT promoter inh – inhibitors of huntingtin promoter activity | hit rate 0.93% among 48,000 | Potency, µM (titrated, usually from 57.5 µM), for inactives: at the highest dose activity change, negative = inhibition, most hits filed as inhibitors | HEK293 HTT promoter firefly luciferase reporter, 24 h; note: potency is the fitted concentration of half-maximal effect; nearly all actives have a fitted effect of over 50% in size
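Firefly luciferase signal from promoter-reporter HEK293 cells was scaled between vehicle (0%) and zero RLU (-100%). Compounds were tested at final concentrations of up to 57.5 uM over 24 h at 37 degrees C. PTC124 at 50 uM final served as control inhibitor.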
GALK inhibitor – inhibitors of human galactokinase (GALK) | AID 1347072 | P51570 | Potency, µM (top dose mostly 57.5 µM), for the others: at the top dose activity, negative = inhibition, most hits filed as inhibitors | recombinant GALK, Kinase-Glo ATP luminescence, 1 h | 44,000 tested, under 10 active;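 note: plate controls were full GALK reaction for no effect and reaction lacking GALK for full effect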
Target sequence (P51570 whole entry, looked up): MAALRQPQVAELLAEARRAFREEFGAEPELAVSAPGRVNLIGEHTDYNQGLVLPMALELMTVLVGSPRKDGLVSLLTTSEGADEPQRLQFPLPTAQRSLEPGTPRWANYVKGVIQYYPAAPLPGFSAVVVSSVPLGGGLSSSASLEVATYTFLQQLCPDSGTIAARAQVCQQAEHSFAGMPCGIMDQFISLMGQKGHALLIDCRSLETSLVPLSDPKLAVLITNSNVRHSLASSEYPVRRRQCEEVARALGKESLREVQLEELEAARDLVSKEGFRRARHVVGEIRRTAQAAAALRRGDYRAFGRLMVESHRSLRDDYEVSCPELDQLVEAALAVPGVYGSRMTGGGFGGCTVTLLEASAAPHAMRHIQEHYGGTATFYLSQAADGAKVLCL
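Reactions with and without enzyme served as controls. GALK at 5 nM phosphorylates 100 uM galactose using 35 uM ATP (HEPES pH 8.0, Mg2+) for 1 h at RT, with luminescence read 10 min after adding Kinase-Glo Plus.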
HTT-AS promoter – HTT-AS promoter activation; HEK293 HTT-AS promoter firefly luciferase reporter, 24 h; response scale: percent change from vehicle, -100% = no light; AID 1508624; Potency, µM (series often up to 57.5 µM), for the others: top-dose activity change, positive = activation, hits mostly activators; hit rate 0.24% among 48,000; note: potency is the fitted concentration of half-maximal effect; nearly all actives have a fitted effect of over 55% in size
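HEK293 Fluc reporter, 2,500 cells/well, 24 h pre-culture; cpds up to 57.5 uM final, 24 h 37 degrees C; Dual-Glo, 10 min RT; normalized vehicle = 0%, zero RLU = -100%.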
An asterisk follows results filed as active; ! = not active in a repeat; [ ] = dose if it differs, or a comment. Calls come from the whole dose curve; as a rule, active = well fitted curve in the direction sought with a large enough effect; inconclusive = small, poorly fitted or top-dose-only effect, or another doubt; inactive = no such curve, though single readings can be large; an effect the other way counts as inactive or inconclusive.

`COc1cc(C2CC(=O)c3c([nH]c(C(=O)OC4CCCC4)c3C)C2)cc(OC)c1OC` (configuration not stated) gave OvCa metastasis 1%, NTMT1 inh -5%, PTAP-TSG101 blk inactive, HTT promoter inh 4.5µM*, GALK inhibitor -3% and HTT-AS promoter -54%.
Screening CC(C)(C)c1ccc(C(=O)Nc2ccc3nc(SCC(=O)N4CCCC4)sc3c2)cc1 returned OvCa metastasis inactive, NTMT1 inh -6%, PTAP-TSG101 blk inactive, HTT promoter inh 14µM*, GALK inhibitor 3% and HTT-AS promoter -86%.
For c1nc(NCc2ccc3c(c2)OCO3)c2cc(-c3ccc4c(c3)OCCO4)ccc2n1 the results were NTMT1 inh -2%.
`CN(C)CCCN1CCCN(C(=O)c2cccc(-c3cc(O)c4ncccc4c3)c2)C1` gave NTMT1 inh 15%.
Screening COc1ccc(-n2c(-c3ccco3)nc3c(cnn3-c3ccc(Cl)cc3)c2=O)cc1 returned OvCa metastasis inactive, NTMT1 inh inconclusive, PTAP-TSG101 blk inactive, HTT promoter inh 35µM*, GALK inhibitor -2% and HTT-AS promoter -53%.
COC(=O)c1c(NC(=O)CCCOc2cccc(C)c2)sc2c1C(C(=O)OC)CC2 (configuration not stated) was read as OvCa metastasis inactive, NTMT1 inh 14µM*, PTAP-TSG101 blk inactive, HTT promoter inh inconclusive, GALK inhibitor -4% and HTT-AS promoter -26%.
For Cc1cc2c(C(C)C)c(O)c(O)c(C=O)c2c(O)c1-c1c(C)cc2c(C(C)C)c(O)c(O)c(C=O)c2c1O the results were OvCa metastasis -13%, NTMT1 inh 20µM*!, HTT promoter inh inconclusive and HTT-AS promoter -89%.
Screening Cn1cc(-c2c[nH]c3ncnc(N4CCOCC4)c23)cn1 returned NTMT1 inh -12%.
Screening CCOc1ccc(/C=C/C(=O)Nc2sc3c(c2C(=O)OC)CCCC3)cc1 returned OvCa metastasis -12%, NTMT1 inh 4%, PTAP-TSG101 blk inactive, HTT promoter inh 16%, GALK inhibitor -1% and HTT-AS promoter 4%.
C[C@@H](C(=O)Nc1ccc(Cl)cc1)C1CCC(c2ccnc3ccc(F)cc23)CC1 (some centres not stated) was read as NTMT1 inh 9%.
For C[n+]1cc2c3c(ccc2c2ccc4cc5c(cc4c21)OCO5)OCO3 the results were NTMT1 inh inconclusive, HTT promoter inh 2.8µM* and HTT-AS promoter -93%[25.1 µM].
Screening Cc1[nH]c(C=C2C(=O)Nc3ccc(S(=O)(=O)N(C)c4cccc(Cl)c4)cc32)c(C)c1C(=O)N1CCN(C)CC1 returned OvCa metastasis 13%, NTMT1 inh 4%[57.5 µM], HTT promoter inh -19% and HTT-AS promoter -15%.
`O=C1CCCC2=C1C(c1cccc(Cl)c1)N=C(Nc1nc3ccccc3o1)N2` (configuration not stated) gave NTMT1 inh 9%.
CCOc1ccc(NC(=O)C(=O)NCc2ccco2)cc1 was read as OvCa metastasis -6%, NTMT1 inh -2%, PTAP-TSG101 blk inactive, HTT promoter inh -18%[11.5 µM], GALK inhibitor 0% and HTT-AS promoter 16%.
For CCOc1ccc(/C=C/C(=O)Nc2sc3c(c2C(=O)OC)C(C(=O)OC)CC3)cc1 (configuration not stated) the results were OvCa metastasis 3%, NTMT1 inh 10µM*, PTAP-TSG101 blk inactive, HTT promoter inh -13%, GALK inhibitor -1% and HTT-AS promoter -10%.
For Cc1ccc(C)c(Cn2c(=O)n(CCCCC(=O)NCc3ccc4c(c3)OCO4)c(=O)c3ccccc32)c1 the results were OvCa metastasis inactive, NTMT1 inh 89µM*, PTAP-TSG101 blk inactive, HTT promoter inh -3%, GALK inhibitor -2% and HTT-AS promoter -20%.
`Cc1ccccc1Cn1c(=O)n(CCCCC(=O)NCc2ccc3c(c2)OCO3)c(=O)c2ccccc21` gave OvCa metastasis 9%, NTMT1 inh 15%, PTAP-TSG101 blk inactive, HTT promoter inh -23%, GALK inhibitor -4% and HTT-AS promoter -42%.
`Cc1ccc(CC(=O)Nc2nc(-c3ccc4c(c3)CCN4C(=O)c3ccccc3C)c(C)s2)cc1C` gave NTMT1 inh 8%[57.5 µM].
COc1cc(Oc2ccnc3cc(OC)c(OC)cc23)ccc1NC(=O)NC(C)c1nccs1 (configuration not stated) was read as OvCa metastasis -7%, NTMT1 inh 79µM*!, HTT promoter inh -14% and HTT-AS promoter -25%.
Cc1cccc(C(=O)Nc2c(C(=O)NCc3ccc(Cl)cc3)sc3nc(C)cc(C)c23)c1 was read as OvCa metastasis -1%, NTMT1 inh 11%, PTAP-TSG101 blk inactive, HTT promoter inh inconclusive, GALK inhibitor 0% and HTT-AS promoter -50%.
COc1ccc(CN2CCc3c(c(=O)n4ncc(C(=O)N5CCN(c6ccccc6OC)CC5)c4n3C)C2)cc1 was read as OvCa metastasis -10%, NTMT1 inh 18%, PTAP-TSG101 blk inactive, HTT promoter inh 1.8µM*, GALK inhibitor -2% and HTT-AS promoter -88%.
Screening COc1cccc(NC(=O)C2CCN(S(=O)(=O)c3cc(-c4noc(C)n4)ccc3C)CC2)c1 returned OvCa metastasis -24%, NTMT1 inh 15%, PTAP-TSG101 blk inactive, HTT promoter inh 13µM*, GALK inhibitor -2% and HTT-AS promoter -53%.
For O=C(Cn1ncccc1=O)NCCc1ccccc1 the results were NTMT1 inh -1%.
`CCCNC(=O)Nc1ccc(Oc2ncnc3cc(OC)c(OC)cc23)cc1Cl` gave OvCa metastasis -22%, NTMT1 inh 17%[57.5 µM], HTT promoter inh -8% and HTT-AS promoter -10%.
Screening Cc1cc(-c2ccc(/C=C3\SC(=Nc4ccc(Cl)c(C(=O)O)c4)NC3=O)o2)c([N+](=O)[O-])cc1C returned NTMT1 inh 25µM*.
For Cc1ccc(C)c(Cn2c(=O)n(CCCCC(=O)NCc3ccccc3Cl)c(=O)c3ccccc32)c1 the results were OvCa metastasis inactive, NTMT1 inh 79µM*, PTAP-TSG101 blk inactive, HTT promoter inh 2%, GALK inhibitor 7% and HTT-AS promoter -7%.
Cc1ccccc1C(=O)N1CCc2cc(-c3ccnc(NC(=O)Cc4ccccc4)n3)ccc21 was read as NTMT1 inh 0%.
For CCOc1ccc(CCNC(=O)CCc2c(C)nc3cc(-c4ccccc4OC)nn3c2C)cc1 the results were OvCa metastasis inactive, NTMT1 inh -4%, PTAP-TSG101 blk inactive, HTT promoter inh 13µM*, GALK inhibitor 9% and HTT-AS promoter -81%.
`COc1cccc2cc(-c3nnc(Nc4c(F)cccc4F)s3)c(=O)oc12` gave OvCa metastasis -1%, NTMT1 inh -2%, PTAP-TSG101 blk inactive, HTT promoter inh 79%, GALK inhibitor 2% and HTT-AS promoter 1µM*.
